System: BMX
Settings: concentration: 1 μM, replicates: in singlicate; n = 1
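Note: KINOMEscan kinase panel screen.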

Structure (SMILES)	%Inh
COc1cc(Nc2nccc(N3CCC(NS(=O)(=O)c4ccc(NC(C)=O)cc4)CC3)n2)cc(OC)c1OC [GSK1379825]	32%
Cc1cc(-c2ccnc(Nc3cccc(C#N)c3)n2)cc(C)c1O [GSK1440913]	25%
Cc1ccc(C)c(NC(=O)Nc2ccc(C)c(-c3ccc(C(=O)Nc4ccncc4)cc3)c2)c1 [GSK1398473]	0%
CN(C)CCNS(=O)(=O)c1ccc(-c2ccnc3[nH]ccc23)cc1 [GSK977620]	9%
O=C(Nc1n[nH]c2nc(-c3cccc(O)c3)ccc12)C1CC1 [SB-711805]	4%
COc1cccc(C2=C(Nc3cccc(O)c3)C(=O)NC2=O)c1 [SB-390771]	4%
CSc1ccc(NC2=C(c3ccc(Cl)cc3)C(=O)NC2=O)cc1 [SB-317658]	11%
Cc1ccc(O)cc1Nc1ccnc2cc(-c3ccc(CN4CCCCC4)o3)ccc12 [GW557777]	50%
Fc1cc(Cl)ccc1Nc1ccnc2cc(-c3ccc(CN4CCOCC4)o3)ccc12 [GW560109]	35%
COC(=O)Nc1nc2ccc(Oc3ccc(NC(=O)Nc4cc(C(F)(F)F)ccc4F)cc3)cc2[nH]1.Cl [GW654607]	0%
CN(c1ccc(NC(=O)N2CCN(CCCN3CCOCC3)CC2)cc1)c1ccnc(Nc2ccc(CS(C)(=O)=O)cc2)n1.Cl [GW830899]	0%
CCn1c(-c2nonc2N)nc2c(-c3ccccc3)ncc(OCCCN)c21.O=C(O)C(F)(F)F.O=C(O)C(F)(F)F [GSK260205]	0%
COc1cc(Nc2nccc(N3CCC(NC(=O)Nc4ccc5c(c4)OCO5)C3)n2)cc(OC)c1OC (stereo not drawn) [GSK1379766]	0%
Cc1ccc(NC(=O)c2ccnc(N3CCCCC3)c2)cc1-c1ccc(C(=O)NCC2CC2)cc1 [GW775610]	0%
COC(=O)Nc1nc2ccc(Oc3ccc(CC(=O)Nc4cc(C(F)(F)F)ccc4F)cc3)cc2[nH]1 [GW680903]	16%
COc1ccc(NC(=O)c2ccoc2)cc1-c1ccc(C(=O)NCC2CC2)cc1 [GW810437]	3%
Cc1cccc(Nc2nc(NCCN)ncc2C(N)=O)c1 [GSK1292139]	0%

Structure (SMILES)	%Inh
Cl.N#CCc1ccc(Nc2nccc(Nc3ccc(Oc4ccccc4)cc3)n2)cc1 [GW639905]	34%
Fc1cc(Cl)ccc1Nc1ccnc2cc(-c3ccc(CN4CCSCC4)o3)ccc12 [GW560106]	20%
NCCC(NC(=O)c1cc(Br)c(-c2ccnc3[nH]ccc23)s1)c1ccccc1.O=C(O)C(F)(F)F.O=C(O)C(F)(F)F (stereo not drawn) [GSK1307810]	25%
O=C(O)C(F)(F)F.O=c1[nH]ccc2nc(N[C@@H]3CCNC3)nc(Nc3ccc4c(c3)S(=O)(=O)CC4)c12 [GSK2181306]	24%
Cc1ccccc1CC(=O)N1CCc2cc(-c3cn(C)c4ncnc(N)c34)ccc21 [GSK2603346]	2%
CCNC(=O)/C=C/c1n[nH]c2cc(Sc3ccccc3C(=O)NC)ccc12	18%
Nc1ncc(-c2ccc3nccc(-c4ccncc4)c3c2)cc1S(=O)(=O)N1CCCCC1 [GSK1693850]	22%
CS(=O)(=O)c1cccc(CNc2nc(Nc3ccc4c(c3)CCC(=O)N4)ncc2C(F)(F)F)c1	0%
COc1ccc(C)c(Nc2ccnc(Nc3ccc(-c4cnc[nH]4)cc3)n2)c1.Cl [GW784041]	46%
O=C(O)C(F)(F)F.O=c1[nH]ccc2nc(N[C@@H]3CCNC3)nc(Nc3cc(Cl)cc(Cl)c3)c12 [GSK2188764]	27%
Cl.Cl.NC(CNC(=O)c1cc(Br)c(-c2ccnc3[nH]ccc23)s1)c1ccccc1 (stereo not drawn) [GSK1322949]	5%
COC(=O)Nc1nc2cc(Oc3ccc(NC(=O)Nc4cccc(SC)c4)cc3)ccc2[nH]1.Cl [GW697999]	0%
CCOc1nccc(-c2c(-c3ccc(F)cc3)ncn2C2CCNCC2)n1 [SB-249175]	12%
Cl.Cl.NCC(NC(=O)c1cc(-c2cccnc2)c(-c2ccnc3[nH]ccc23)s1)c1ccccc1 (stereo not drawn) [GSK1323434]	36%
Nc1ncnc2scc(-c3ccc(NC(=O)Cc4cc(F)ccc4F)cc3)c12.O=C(O)C(F)(F)F [SB-731254-M]	0%
Cn1cc(-c2ccc3c(c2)CCN3C(=O)Cc2cc(F)cc(C(F)(F)F)c2)c2c(N)ncnc21 [GSK2635225]	15%
